Measured values taken from the supplement of paper PMC10338343.
± gives the standard deviation.

Each sequence was assayed on MILI (PIWIL2) piRISC loaded with L1MC piRNA (26 nt) (assay: pre-steady-state target cleavage rate (min^-1); guide: L1MC piRNA 5'p-UAACUAAAUACUAUGCAAGCUGUAGG; MIWI and MILI are mouse PIWI proteins and EfPiwi is from a freshwater sponge; tags in brackets are library labels; higher = faster piRNA-guided slicing of the target). Conditions: auxiliary factor: none (no GTSF1).
Outline: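 Cleave-'n-Seq measured uncleaved targets by sequencing after a transcribed, DNA-blocked target RNA library […] was mixed with 1 nM active affinity-purified piRISC holding one synthetic guide, with or without 500 nM GTSF1 partner protein, at 33 °C in HEPES–potassium acetate buffer for 0–8 or 0–960 min. Counts were normalised to depth and to weakly complementary targets, three trials were pooled, and k3 was capped at 0.0001 min^-1. A burst-and-steady-state fit gave the pre-steady-state cleavage rate.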
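Further: 1 nM active piRISC with 0.1 nM target library at 33 °C single turnover.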

Sequence | pre-steady-state target cleavage rate
UCCUGGUACAGCAUGCUUAGUAUUUAGUUA | 0.0118 ± 0.0026
UCCUGGAUGUCUUUGCAUAGUAUUUAGUUA | 0.0125 ± 0.0027
UCCUGCUACAGCUUGCAUAGUAUUUGGUUA | 0.00697 ± 0.0023
UCCUCCUAAGCUUGCAUAGUAUUUAGUUA | 0.00512 ± 0.002
UCCUGGUACAGCUGCAUAGUAUUUAGUUA | 0.0103 ± 0.0029
UCCUGGUACAGCUUUGCAUAGUAUUUAGUUA | 0.0164 ± 0.0048
UCCUGCUACUCCUUGCAUAGUAUUUAGUUA | 0.0091 ± 0.0024
UCCUGCUACAGGUUGCAUAGUAUAUAGUUA | 0.00597 ± 0.0027
UCCUGGUACUGCAUGCAUAGUAUUUAGUUA | 0.00932 ± 0.0034
UCCUGGAUCAGGUUGCAUAGUAAUUAGUUA | 0.00739 ± 0.0017
UCCUGGUAGAGCUUGGAUAGUAUUUAGUUA | 0.00624 ± 0.0029
UCCUCCUACAGCUUGCAUACUAUUUAGUUA | 0.00383 ± 0.0021
UCCUGGAACAGCUUGCAUAGUAUUUUAGUUA | 0.0048 ± 0.0033
UCCUCCUUCAGCUUGCAUAGUAUUAAGUUA | 0.00246 ± 0.0023
UCCUCCUACAGCUUGCAAAGUAAUUAGUUA | 0.00331 ± 0.0024
UCCUGCUACAGCUUGGAUAGUAUAUAGUUA | 0.00442 ± 0.0023
UCCUGCUACAGCUUGCAUUGUAUUUUGUUA | 0.00301 ± 0.0027
UCCUCCUAAAGCUUGCAUAGUAUUUAGUUA | 0.00372 ± 0.0021
UCCUGGUAAAGCUUGCAUAGUAUUUAGUUA | 0.00996 ± 0.0023
UCCUGGAUCAGCAUGCAUAGUAUUUAGAAA | 0.0038 ± 0.0026

Sequence | pre-steady-state target cleavage rate
UCCUGCUACAGGUUGCAUAGUAAUUAGUUA | 0.00697 ± 0.0026
UCCUGCUAGAGCUUGCUUAGUAUUUAGUUA | 0.00643 ± 0.002
UCCUCCUACAGCUUGCUUAGUUUUUAGUUA | 0.00379 ± 0.0023
UCCUGGAUCAGCUUGCAUAGUAGUUAGUUA | 0.00826 ± 0.0022
UCCUCCUACUGCUUGCAUAGUUUUUAGUUA | 0.00424 ± 0.002
UCCUGGAACAGCUUGCAUUGUAUUUAGUUA | 0.00894 ± 0.0026
UCCUGGUACAGCUUGCAUAGUAUUUAGUUUA | 0.0152 ± 0.005
UCCUGCAACAGCUAGCAUAGUAUUUAGUUA | 0.0104 ± 0.0028
UCCUGGAACAGGUUGCAAAGUAUUUAGUUA | 0.00884 ± 0.003
UCCUGGAUCAGCUUGCAUAGUACUUAGUUA | 0.00683 ± 0.0023
UCCUGGAUGAGCUGUGCAUAGUAUUUAGUUA | 0.0151 ± 0.0044
UCCUGGAUGAGCUUGCAUGGUAUUUAGUUA | 0.017 ± 0.0046
UCCUGGAUCAGCUUGCAUAGUAUUUAUUUA | 0.00658 ± 0.0024
UCCUGGUACAGCUUGCAUAGUAUUUAGUAA | 0.00667 ± 0.0024
UCCUGGAUGUGCUGGCAUAGUAUUUAGUUA | 0.0112 ± 0.0037
UCCUGGUACAGCUUGGAUAGUAUUUAGUUA | 0.0152 ± 0.0038
UCCUCCUACAGCUUGCAUAGUAUUUUGUUA | 0.0036 ± 0.0022
UCCUGGUACAGCUUGCAUAGUCUUUAGUUA | 0.00831 ± 0.003
UCCUGCUACAGCUUGGAUUGUAUUUAGUUA | 0.00506 ± 0.0023
UCCUGGAACAGCUAGCAUAGUAUUAAGUUA | 0.00356 ± 0.0025
